The results in this text go back to PubChem BioAssay (NCATS).

Several values for one entry are separate records, joined by “and”; a condition that tells them apart may be missing. Equal values may be shown once. Inconclusive results are not listed. Entries that show only a call come without a potency. Activity calls are given as the source filed them. The call rests on the fitted dose curve; in most records, active means well fitted cell-killing curve with a large enough effect; inconclusive means small, poorly fitted or top-dose-only effect, or effect the other way; inactive means no such curve, though single readings can be large or run the other way.
Potency means the concentration at half of the fitted maximal effect.

This assay in a line: Viability qHTS for spleen associated tyrosine kinase inhibitor (SYKi) naive MV4-11 cells (AID 1963823). Further: nearly all actives have a fitted effect of over 40% in size. Particulars: MV4-11 AML viability, CellTiter-Glo luminescence, 72 h; series mostly up to 45 µM. The essentials:
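In this viability screen, compounds acted on SYK inhibitor naive MV4-11 cells for three days (72 hr, 37 C). Remaining viable cells were measured by CellTiter-Glo luminescence following a 10 min room-temperature development.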
A general note: Quantitative high-throughput screening tests each substance at several concentrations.
Turning to `C/C=C/c1ccc(O)c(OC)c1`, the Potency result is “inactive”.
To `CC(COc1ccccc1)NC(C)C(O)c1ccc(O)cc1` (stereo not given) belongs “inactive”.
Consider `CCN(CC)CCOC(=O)C(c1ccccc1)C1CCCCC1` (stereo not given), for which the Potency result was “inactive”.
Regarding `CC(C)Nc1cccnc1N1CCN(C(=O)c2cc3cc(NS(C)(=O)=O)ccc3[nH]2)CC1`, the Potency entry is “inactive”.
The value for `CCNC(=O)Nc1ncc(-c2cc(-c3c(C)cc(OC)cc3C)nc(-c3cnccn3)n2)s1` was “inactive”.
On to `CC(=O)Oc1cc(C(C)C)c(OCCN(C)C)cc1C`, for which the Potency was 1.1 nM (active).
As for `Nc1ccc(C(=O)NCC(=O)O)cc1`, the Potency entry is “inactive”.
To `Cc1ccc2cc(-c3c(C)ccc(C(=O)c4c(-c5ccccc5)n(C)n(-c5ccccc5)c4=O)c3N)ccc2n1` belongs 4610 nM (active); to `C[C@]12CCC(=O)C=C1CC[C@@H]1[C@@H]2[C@@H](O)C[C@@]2(C)[C@H]1CC[C@]2(O)C(=O)COC(=O)CCC(=O)O`, “inactive”.
Take `CC(C)(O)CC[C@@H](O)[C@](C)(O)[C@H]1CC[C@@]2(O)C3=CC(=O)[C@@H]4C[C@@H](O)[C@@H](O)C[C@]4(C)[C@H]3CC[C@]12C`: the Potency result was “inactive”.
To `CCCCOC(=O)CC(CC(=O)OCCCC)(OC(C)=O)C(=O)OCCCC` belongs “inactive”; to `COC(C)(C)CCn1nc(Nc2c(C)cccc2C)c2cnc(Nc3ccc(OCCN4CCCC4)c(F)c3)nc21`, 731 nM (active) and 742 nM (active).
Take `CC(=O)[C@]1(O)Cc2c(O)c3c(c(O)c2[C@@H](O[C@H]2C[C@H](N)[C@H](O)[C@H](C)O2)C1)C(=O)c1ccccc1C3=O`: the Potency was 75 nM (active).
The value for `COc1ccc(S(=O)(=O)N2CCc3cccc(-c4ccncc4)c32)cc1` was 833 nM (active); that for `C[C@]12CCC3=C4CCC(=O)C=C4CC[C@H]3[C@@H]1CC[C@@]2(O)CC#N` was “inactive”; that for `C=C1C[C@H]2C=Nc3cc(OCCCOc4cc5c(cc4OC)C(=O)N4CC(=C)C[C@H]4C=N5)c(OC)cc3C(=O)N2C1` was “inactive”.
On to `NCC1CCC(C(=O)Oc2ccc(CCC(=O)O)cc2)CC1` (stereo not given), for which the Potency result was “inactive”.
The value for `CN(C)CCOc1ccc(-c2nc(-c3ccc4c(c3)CC/C4=N\O)c(-c3ccncc3)[nH]2)cc1` was 7420 nM (active); that for `CC(C)Oc1ccc(-c2nn([C@@H](C)c3oc4ccc(F)cc4c(=O)c3-c3cccc(F)c3)c3ncnc(N)c23)cc1F` was 14800 nM (active); that for `CCCCCN(CCCOC)C(=O)C(CCC(=O)O)NC(=O)c1ccc(Cl)c(Cl)c1` (stereo not given) was “inactive”.
The value for `CCC(CC)CC1(C(=O)Nc2ccccc2SC(=O)C(C)C)CCCCC1` was “inactive”.
For `Cc1nc2cccc(N)c2c(=O)n1C1CCC(=O)NC1=O` (stereo not given), the Potency is 209 nM (active).
To `c1ccc(CN(CC2=NCCN2)c2ccccc2)cc1` belongs “inactive”.
The value for `COc1ccc(S(=O)(=O)Nc2cc(-c3csc(C#N)c3)ccc2C)cc1` was 83.3 nM (active); that for `CN1C(=O)N[C@H](Cc2c[nH]c3c(Cl)cccc23)C1=O` was “inactive”.
The value for `CC[C@@H](C)Nc1cc(C(=O)NC2CC3CCC(C2)N3c2ccc(C(=O)C3CC3)cn2)c(C)cc1C(N)=O` (stereo not given in full) was 41.7 nM (active).
On to `C[C@@H]1N=C(N)NC(N(C)C)=N1`, for which the Potency result was “inactive”.
To `NCC1CCC(C(=O)O)CC1` (stereo not given) belongs “inactive”.
To `O=C(OCCN1CCOCC1)c1cccnc1Nc1cccc(C(F)(F)F)c1` belongs “inactive”; to `NC(=O)c1ncn([C@@H]2O[C@H](CO)[C@@H](O)[C@H]2O)c1N`, “inactive”; to `CO/N=C(\C(=O)O)c1csc(NC(=O)CCl)n1`, “inactive”.
As for `O=C1CC(c2c[nH]c3ccc(F)cc23)C(=O)N1` (stereo not given), the Potency result was “inactive”.
The value for `COc1cc(C(=O)NC(N)=Nc2ccc(C)c(NC(=O)c3ccc(-c4ccccc4)cc3)c2)cc(OC)c1OC` was 14800 nM (active); that for `CC1(C)OC(=O)NC1=O` was “inactive”.
`CC[C@]12C=CCN3CC[C@@]4(c5cc([C@@]6(C(=O)OC)C[C@H]7C[C@@H](C(C)(F)F)CN(Cc8c6[nH]c6ccccc86)C7)c(OC)cc5N(C)[C@H]4[C@@](O)(C(=O)OC)[C@@H]1OC(C)=O)[C@@H]32`: the Potency was 55.5 nM (active).
The value for `Cc1ccc(S(=O)(=O)Cc2nc(-c3ccc(C(=O)NCc4cccnc4)cc3)oc2C)cc1` was 11.8 nM (active); that for `CC1=C(C/C=C(\C)CCC[C@H](C)CCC[C@H](C)CCCC(C)C)C(=O)c2ccccc2C1=O` was “inactive”.
To `O=C1OC(OC(=O)c2cccnc2Nc2cccc(C(F)(F)F)c2)c2ccccc21` (stereo not given) belongs “inactive”; to `CC(C)(C)c1ccc(O)c(O)c1`, 9690 nM (active); to `CC(=O)OCC(=O)[C@@]1(O)CC[C@H]2[C@@H]3CCC4=CC(=O)CC[C@]4(C)[C@H]3C(=O)C[C@@]21C`, “inactive”.
